Laboratory results: the supplement of paper PMC11732987, “Enantioselective OTUD7B fragment discovery through chemoproteomics screening and high-throughput optimisation” (Communications Chemistry, 2025)

What was measured:
Assay in all cases: log2 ratio of Biotin-Ahx-Ub-VS probe labelling (fragment/DMSO); higher = less target engagement (more negative = stronger competition), active = hit call of the paper (q ≤ 0.05, log2 ratio ≤ -1)
Conditions in all cases: compound concentration: 200 uM; treatment time: 3 h
USP19 = molecular target: T1, USP19 (UniProt O94966)
T1 sequence (whole entry): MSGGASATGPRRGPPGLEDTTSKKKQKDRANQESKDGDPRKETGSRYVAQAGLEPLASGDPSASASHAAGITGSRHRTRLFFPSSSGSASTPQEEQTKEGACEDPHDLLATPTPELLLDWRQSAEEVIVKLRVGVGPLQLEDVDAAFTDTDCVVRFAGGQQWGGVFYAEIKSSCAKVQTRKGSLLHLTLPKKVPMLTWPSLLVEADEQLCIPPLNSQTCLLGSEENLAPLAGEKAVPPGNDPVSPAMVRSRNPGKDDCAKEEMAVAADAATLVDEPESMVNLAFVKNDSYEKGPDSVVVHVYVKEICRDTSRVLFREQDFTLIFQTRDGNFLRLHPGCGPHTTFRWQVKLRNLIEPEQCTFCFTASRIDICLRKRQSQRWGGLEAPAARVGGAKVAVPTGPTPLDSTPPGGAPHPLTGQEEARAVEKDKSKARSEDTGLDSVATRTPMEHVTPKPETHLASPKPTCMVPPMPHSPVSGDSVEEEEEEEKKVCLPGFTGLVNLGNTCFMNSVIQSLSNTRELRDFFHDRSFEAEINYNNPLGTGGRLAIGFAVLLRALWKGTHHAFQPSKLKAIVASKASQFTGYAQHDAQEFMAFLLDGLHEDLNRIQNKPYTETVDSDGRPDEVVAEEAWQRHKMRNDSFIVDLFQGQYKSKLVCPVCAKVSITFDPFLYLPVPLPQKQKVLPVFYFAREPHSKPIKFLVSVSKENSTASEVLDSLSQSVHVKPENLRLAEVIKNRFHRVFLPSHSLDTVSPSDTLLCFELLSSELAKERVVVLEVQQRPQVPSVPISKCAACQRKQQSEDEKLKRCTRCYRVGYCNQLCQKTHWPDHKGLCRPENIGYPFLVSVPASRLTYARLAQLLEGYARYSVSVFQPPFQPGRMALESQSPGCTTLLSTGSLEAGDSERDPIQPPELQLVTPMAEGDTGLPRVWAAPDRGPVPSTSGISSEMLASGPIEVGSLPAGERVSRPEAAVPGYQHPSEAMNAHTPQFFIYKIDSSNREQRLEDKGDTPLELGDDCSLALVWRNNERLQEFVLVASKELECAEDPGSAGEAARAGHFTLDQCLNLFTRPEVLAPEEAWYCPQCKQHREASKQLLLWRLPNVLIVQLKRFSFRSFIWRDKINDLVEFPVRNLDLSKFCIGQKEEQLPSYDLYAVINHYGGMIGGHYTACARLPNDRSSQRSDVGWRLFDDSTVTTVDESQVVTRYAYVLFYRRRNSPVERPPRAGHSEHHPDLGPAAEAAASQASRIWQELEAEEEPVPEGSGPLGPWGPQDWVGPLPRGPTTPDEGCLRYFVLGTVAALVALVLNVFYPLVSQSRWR
Procedure, shortened: (§1)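 Each value is an average log2 ratio of fragment to vehicle, tested by unpaired t-test. The underlying Spectronaut label-free quantities were global-median-normalised, and only proteins with ≥2 unique peptides were included. Triplicate HEK293T lysate samples (495 µg) were exposed to fragment at 200 µM or vehicle for 3 h, then to Biotin-Ahx-Ub-VS at 0.5 µM final for 1 h, before NeutrAvidin enrichment of labelled DUBs, LysC and trypsin digestion, and diaPASEF LC-MS/MS.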

USP22 = molecular target: T2, USP22 (UniProt Q9UPT9)
T2 sequence (whole entry): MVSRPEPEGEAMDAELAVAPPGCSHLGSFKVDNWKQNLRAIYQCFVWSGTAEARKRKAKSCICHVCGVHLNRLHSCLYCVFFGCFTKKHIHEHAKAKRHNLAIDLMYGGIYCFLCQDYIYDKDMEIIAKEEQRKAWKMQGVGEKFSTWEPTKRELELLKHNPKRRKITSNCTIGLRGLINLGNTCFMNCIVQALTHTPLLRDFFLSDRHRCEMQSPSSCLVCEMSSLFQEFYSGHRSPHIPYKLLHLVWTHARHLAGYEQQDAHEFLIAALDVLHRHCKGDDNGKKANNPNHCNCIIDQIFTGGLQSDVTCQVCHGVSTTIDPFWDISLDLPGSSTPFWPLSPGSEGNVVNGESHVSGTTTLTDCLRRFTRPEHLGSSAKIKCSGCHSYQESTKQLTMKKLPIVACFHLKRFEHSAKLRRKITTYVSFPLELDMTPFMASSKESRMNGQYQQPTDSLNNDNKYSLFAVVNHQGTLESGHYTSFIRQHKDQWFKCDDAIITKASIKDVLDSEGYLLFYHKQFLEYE
Procedure, shortened: as §1

USP24 = USP24 (UniProt Q9UPU5)
Sequence of USP24 (Q9UPU5 whole entry): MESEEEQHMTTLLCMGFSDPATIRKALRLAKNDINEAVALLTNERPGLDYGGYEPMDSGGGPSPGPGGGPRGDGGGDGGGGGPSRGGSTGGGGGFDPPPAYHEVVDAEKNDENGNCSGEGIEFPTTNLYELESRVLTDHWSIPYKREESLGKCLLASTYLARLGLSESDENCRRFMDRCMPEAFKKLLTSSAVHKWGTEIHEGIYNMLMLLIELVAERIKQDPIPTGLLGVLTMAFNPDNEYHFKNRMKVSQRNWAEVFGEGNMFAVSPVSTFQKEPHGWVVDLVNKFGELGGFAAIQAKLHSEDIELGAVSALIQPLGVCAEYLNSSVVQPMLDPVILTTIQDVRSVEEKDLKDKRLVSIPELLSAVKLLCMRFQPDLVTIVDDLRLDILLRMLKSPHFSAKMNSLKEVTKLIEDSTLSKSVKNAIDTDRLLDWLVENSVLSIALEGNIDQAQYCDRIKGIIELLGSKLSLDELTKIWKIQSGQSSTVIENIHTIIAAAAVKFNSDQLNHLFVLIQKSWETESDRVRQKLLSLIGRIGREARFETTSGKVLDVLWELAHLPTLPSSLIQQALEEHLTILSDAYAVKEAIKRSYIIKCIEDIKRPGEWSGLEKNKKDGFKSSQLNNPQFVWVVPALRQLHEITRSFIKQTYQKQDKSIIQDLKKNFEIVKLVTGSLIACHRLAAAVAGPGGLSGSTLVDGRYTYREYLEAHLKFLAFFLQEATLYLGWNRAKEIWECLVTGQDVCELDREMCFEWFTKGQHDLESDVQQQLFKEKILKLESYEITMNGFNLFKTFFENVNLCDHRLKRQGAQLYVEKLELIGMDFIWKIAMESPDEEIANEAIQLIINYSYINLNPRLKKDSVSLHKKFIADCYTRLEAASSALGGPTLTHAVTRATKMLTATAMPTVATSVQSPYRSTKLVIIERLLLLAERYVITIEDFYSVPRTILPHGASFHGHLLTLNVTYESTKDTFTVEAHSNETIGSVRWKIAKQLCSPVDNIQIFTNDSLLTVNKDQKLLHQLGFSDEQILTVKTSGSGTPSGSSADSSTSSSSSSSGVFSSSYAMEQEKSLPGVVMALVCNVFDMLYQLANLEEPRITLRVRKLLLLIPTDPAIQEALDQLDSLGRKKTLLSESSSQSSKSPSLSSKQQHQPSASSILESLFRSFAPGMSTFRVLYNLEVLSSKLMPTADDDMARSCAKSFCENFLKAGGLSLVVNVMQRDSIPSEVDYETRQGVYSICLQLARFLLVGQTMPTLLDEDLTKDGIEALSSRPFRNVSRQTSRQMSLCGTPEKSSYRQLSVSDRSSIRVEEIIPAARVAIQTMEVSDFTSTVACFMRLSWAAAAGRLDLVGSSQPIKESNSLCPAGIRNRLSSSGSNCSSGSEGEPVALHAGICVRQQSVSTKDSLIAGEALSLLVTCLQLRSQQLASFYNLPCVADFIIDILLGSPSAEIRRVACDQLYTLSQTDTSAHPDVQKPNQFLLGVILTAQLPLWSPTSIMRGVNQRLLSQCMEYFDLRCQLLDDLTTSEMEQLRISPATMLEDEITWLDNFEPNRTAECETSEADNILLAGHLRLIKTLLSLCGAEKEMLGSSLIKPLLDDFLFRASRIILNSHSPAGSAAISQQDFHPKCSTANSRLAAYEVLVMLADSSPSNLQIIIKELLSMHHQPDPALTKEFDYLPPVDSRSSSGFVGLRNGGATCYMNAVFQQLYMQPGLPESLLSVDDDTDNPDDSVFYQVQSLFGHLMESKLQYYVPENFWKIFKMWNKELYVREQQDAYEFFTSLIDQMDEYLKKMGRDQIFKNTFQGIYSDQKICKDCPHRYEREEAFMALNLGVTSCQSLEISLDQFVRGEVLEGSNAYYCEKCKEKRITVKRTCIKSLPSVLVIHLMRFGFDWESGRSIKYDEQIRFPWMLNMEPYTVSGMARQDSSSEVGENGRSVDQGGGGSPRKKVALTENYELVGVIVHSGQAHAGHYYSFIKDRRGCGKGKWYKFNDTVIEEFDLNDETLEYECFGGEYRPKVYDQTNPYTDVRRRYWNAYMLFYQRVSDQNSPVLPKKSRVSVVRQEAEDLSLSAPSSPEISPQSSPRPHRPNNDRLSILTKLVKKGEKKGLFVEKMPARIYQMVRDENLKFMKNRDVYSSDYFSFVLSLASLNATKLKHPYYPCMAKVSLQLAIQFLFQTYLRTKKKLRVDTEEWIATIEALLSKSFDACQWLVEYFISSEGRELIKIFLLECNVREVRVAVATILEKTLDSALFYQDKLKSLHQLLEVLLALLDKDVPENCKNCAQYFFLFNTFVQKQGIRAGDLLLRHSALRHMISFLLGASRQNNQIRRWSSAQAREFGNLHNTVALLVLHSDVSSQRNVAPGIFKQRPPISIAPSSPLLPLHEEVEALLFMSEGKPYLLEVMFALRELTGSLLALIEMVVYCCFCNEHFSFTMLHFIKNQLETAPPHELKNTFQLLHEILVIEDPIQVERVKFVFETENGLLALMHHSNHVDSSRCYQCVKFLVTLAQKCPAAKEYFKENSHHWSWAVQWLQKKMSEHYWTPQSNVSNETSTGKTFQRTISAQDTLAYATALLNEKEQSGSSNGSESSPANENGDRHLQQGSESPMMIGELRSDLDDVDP
Procedure, shortened: as §1

USP25 = molecular target: T3, USP25 (UniProt Q9UHP3)
T3 sequence (whole entry): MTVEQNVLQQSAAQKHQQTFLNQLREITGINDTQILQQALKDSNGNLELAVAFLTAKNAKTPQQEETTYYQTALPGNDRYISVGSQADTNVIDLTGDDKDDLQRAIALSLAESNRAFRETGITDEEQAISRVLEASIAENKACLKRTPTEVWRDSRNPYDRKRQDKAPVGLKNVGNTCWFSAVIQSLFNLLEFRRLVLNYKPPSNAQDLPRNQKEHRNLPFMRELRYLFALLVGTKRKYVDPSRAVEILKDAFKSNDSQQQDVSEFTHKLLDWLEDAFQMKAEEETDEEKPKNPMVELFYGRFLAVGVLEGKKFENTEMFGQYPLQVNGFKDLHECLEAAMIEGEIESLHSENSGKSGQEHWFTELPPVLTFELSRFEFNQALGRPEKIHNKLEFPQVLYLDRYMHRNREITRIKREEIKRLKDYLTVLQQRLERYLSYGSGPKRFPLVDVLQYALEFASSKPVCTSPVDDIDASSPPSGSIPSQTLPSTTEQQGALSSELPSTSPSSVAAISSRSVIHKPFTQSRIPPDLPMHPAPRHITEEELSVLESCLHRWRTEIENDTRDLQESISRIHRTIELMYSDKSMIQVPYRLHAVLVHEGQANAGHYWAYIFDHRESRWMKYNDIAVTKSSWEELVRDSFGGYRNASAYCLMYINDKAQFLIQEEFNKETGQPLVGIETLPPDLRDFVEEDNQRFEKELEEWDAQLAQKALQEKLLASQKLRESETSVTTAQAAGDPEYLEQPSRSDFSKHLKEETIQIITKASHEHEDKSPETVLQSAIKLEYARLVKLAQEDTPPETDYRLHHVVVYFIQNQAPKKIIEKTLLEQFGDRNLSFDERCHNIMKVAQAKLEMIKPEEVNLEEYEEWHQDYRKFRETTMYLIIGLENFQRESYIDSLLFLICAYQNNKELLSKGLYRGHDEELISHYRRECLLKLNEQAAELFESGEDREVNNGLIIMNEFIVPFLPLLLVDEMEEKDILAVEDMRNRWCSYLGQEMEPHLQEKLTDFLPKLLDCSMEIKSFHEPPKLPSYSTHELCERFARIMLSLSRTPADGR
Procedure, shortened: as §1

USP28 = molecular target: T4, USP28 (UniProt Q96RU2)
T4 sequence (whole entry): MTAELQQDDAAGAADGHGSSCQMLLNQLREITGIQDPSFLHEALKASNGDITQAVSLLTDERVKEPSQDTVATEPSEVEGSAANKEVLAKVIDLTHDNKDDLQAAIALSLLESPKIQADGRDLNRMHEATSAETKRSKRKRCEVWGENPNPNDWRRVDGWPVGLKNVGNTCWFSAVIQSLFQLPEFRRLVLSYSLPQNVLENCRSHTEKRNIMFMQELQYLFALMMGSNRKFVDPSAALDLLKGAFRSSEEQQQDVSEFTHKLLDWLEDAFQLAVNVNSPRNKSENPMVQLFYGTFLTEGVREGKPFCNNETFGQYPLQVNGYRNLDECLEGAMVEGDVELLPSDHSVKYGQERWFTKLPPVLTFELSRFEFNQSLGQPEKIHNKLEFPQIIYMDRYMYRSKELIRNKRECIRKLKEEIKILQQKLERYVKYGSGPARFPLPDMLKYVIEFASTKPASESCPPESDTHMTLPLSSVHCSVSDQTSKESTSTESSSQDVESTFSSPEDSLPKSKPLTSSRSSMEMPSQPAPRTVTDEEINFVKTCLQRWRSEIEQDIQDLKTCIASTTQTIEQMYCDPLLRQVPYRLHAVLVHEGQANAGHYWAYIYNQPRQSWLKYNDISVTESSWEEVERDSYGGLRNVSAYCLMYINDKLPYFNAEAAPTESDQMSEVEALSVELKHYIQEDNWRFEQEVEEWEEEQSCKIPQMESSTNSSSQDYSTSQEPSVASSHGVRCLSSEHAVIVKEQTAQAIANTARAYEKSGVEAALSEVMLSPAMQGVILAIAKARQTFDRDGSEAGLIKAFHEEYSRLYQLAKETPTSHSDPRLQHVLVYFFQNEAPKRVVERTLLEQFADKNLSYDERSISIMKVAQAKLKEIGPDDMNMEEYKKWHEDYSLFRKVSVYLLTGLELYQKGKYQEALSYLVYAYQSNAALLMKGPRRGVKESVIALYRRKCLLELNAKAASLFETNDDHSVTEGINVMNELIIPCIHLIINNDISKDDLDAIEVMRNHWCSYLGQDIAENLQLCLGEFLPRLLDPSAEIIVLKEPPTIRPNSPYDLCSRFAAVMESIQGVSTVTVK
Procedure, shortened: as §1

Measured: log2 ratio of Biotin-Ahx-Ub-VS probe labelling

O=C(CCl)N1CCC(S(=O)(=O)c2ccc(F)cc2)CC1
inactive: USP19 -0.376 | USP22 0.191 | USP24 -0.346 | USP25 -0.444 | USP28 -0.572
